Source: PubChem BioAssay AID1159580 (chemical genetic matrix, 2015)
Screen size: about 5,500 compounds; about 2,000 (36%) were called active. Not shown: some 18% with an inconclusive outcome. No stated cut-off is given here; in the data, active means normalized growth mostly below about 0.91 (no sharp cut-off); inconclusive means no clear call, values can overlap the other calls; inactive means mostly above about 0.92. Some of the results follow.

Test: chemical genetic growth profiling, strain panel (AID 1159580);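 further: tested at 20 µM; growth read once vehicle control cultures reached saturation at 30 °C; 1 = growth at the plate median or of vehicle wells; lower values mean less growth of the strain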
Details: S. cerevisiae deletion strains, growth OD
[1] = locus YDR150W, strain NUM1, active compounds read low
[2] = locus YGR078C, strain PAC10, active compounds read low
[3] = locus YMR263W, strain SAP30, active compounds read low
[4] = locus YNL322C, strain KRE1, active compounds read low
[5] = locus YPL241C, strain CIN2, active compounds read low

Measured: normalized growth

COc1ccc(S(=O)(=O)Nc2cc(C)c(C)cc2[N+](=O)[O-])c(OC)c1
inactive: locus YAL013W, strain DEP1, active compounds read low 1.01 | locus YBR229C, strain ROT2, active compounds read low 1 | locus YCL061C, strain MRC1, active compounds read low 1 | locus YDL101C, strain DUN1, active compounds read low 1.01 | [1] 0.885 | locus YEL061C, strain CIN8, active compounds read low 1.01 | [2] 0.995 | locus YGR229C, strain SMI1, active compounds read low 1.01 | locus YHR030C, strain SLT2, active compounds read low 0.991 | locus YHR087W, strain rtc3, active compounds read low 1 | locus YJR043C, strain POL32, active compounds read low 1 | locus YJR075W, strain HOC1, active compounds read low 1.01 | locus YKL190W, strain CNB1, active compounds read low 1.02 | locus YLR039C, strain RIC1, active compounds read low 0.968 | locus YLR058C, strain SHM2 (second series), active compounds read low 1 | locus YLR085C, strain ARP6, active compounds read low 1.04 | locus YLR262C, strain YPT6, active compounds read low 0.967 | locus YML094W, strain GIM5, active compounds read low 0.983 | locus YMR219W, strain ESC1, active compounds read low 0.999 | [3] 0.973 | locus YNL128W, strain TEP1, active compounds read low 1.02 | locus YNL153C, strain GIM3, active compounds read low 1.02 | locus YNL298W, strain CLA4 (second series), active compounds read low 1.04 | [4] 0.989 | locus YNR030W, strain Alg12, active compounds read low 0.998 | locus YPL055C, strain LGE1, active compounds read low 0.889 | [5] 1.03 | locus YPR135W, strain CTF4, active compounds read low 0.946

Ic1ccccc1CNC1C2CCN(CC2)C1C(c1ccccc1)c1ccccc1 (configuration not stated)
inactive: locus YAL040C, strain CLN3, active compounds read low 0.998 | locus YCL061C, strain MRC1 (second series), active compounds read low 0.984 | [1] 0.996 | locus YDR363W, strain ESC2, active compounds read low 0.977 | locus YER002W, strain NOP16, active compounds read low 1.05 | [2] 1 | [3] 0.998 | locus YMR307W, strain GAS1, active compounds read low 0.989 | locus YNL175C, strain NOP13, active compounds read low 1.05 | locus YNL197C, strain WHI3, active compounds read low 1.07 | locus YNL224C, strain SQS1, active compounds read low 1.05 | [4] 1 | locus YOR083W, strain WHI5 (second series), active compounds read low 1.05 | [5] 0.998
